Data taken from PubChem BioAssay AID1117361 (Southern Research Institute, 2015).
Out of some 3,600 compounds screened, about 900 (25%) were called active. Not all results are given here. Potency and affinity values are given separately. A number with no mark means an inactive call. The rule behind the calls is not given here.

These compounds were tested against Protein Tat (Human immunodeficiency virus type 1 group M subtype B (isolate HXB2)) (UniProt P04608) (assay: inhibitors of Tat binding to TAR RNA, dose response, counter-screen for Vif-APOBEC3G degradation inhibitor project, biochemical, fluorescence polarization, FAM-labeled TAR RNA (AID 1117361)). Settings: outcome: dose series up to 100 µM unless noted; series mostly up to 100 µM; inhibition: at the top concentration.

SMILES	inhibition	outcome
O=S(=O)(NCc1cn2ccsc2n1)c1cccs1	0.68%	–
Nc1cccc2c1C(=O)N(C(=O)/C=C/c1cccc(Br)c1)C2=O	19%	–
COc1ccc(NC(=O)O/N=C/c2ccccc2Cl)cc1	3.3%	–
Cc1ccc(S(=O)(=O)N/N=C/c2ccc(OCC(=O)Nc3ccccc3Cl)cc2)cc1	7.43%	–
Cc1ccc(OCC(=O)NNC(=O)CCc2ccccc2)cc1	–	inactive
COc1ccc(OC)c(NC(=O)CCN2CCC(C)CC2)c1	14.2%	–
COc1ccccc1N(C)S(=O)(=O)c1ccc(C(=O)NC(C)(C)C)cc1	–	inactive
Cc1ccn(C(=O)c2cc3ccccc3oc2=O)n1	0.68%	–
COc1ccc(-n2ncc3c(N4CCC(C(N)=O)CC4)ncnc32)cc1	–	inactive
CCOC(=O)CSc1nnc(CNC(=O)c2ccccc2OC)n1-c1ccc(OC)cc1	4.09%	–
Cc1ccc(C)c(-n2c(SCC(N)=O)nnc2-c2ccccn2)c1	9.46%	–
CCCn1c(SCC(=O)c2cc(C)ccc2C)n[nH]c1=O	12.8%	–
Cc1cccc(-n2c(=O)cc(N3CCN(c4ccc(F)cc4)CC3)[nH]c2=O)c1	–	inactive
CCOc1ccc(-n2c(SCC(N)=O)nnc2-c2cccnc2)cc1	9.9%	–
S=C1NC2(CCCCCC2)N=C1c1ccccc1	–	inactive
Cc1ccc(C)c(/C(O)=C2/C(=O)C(=O)N(CCN3CCOCC3)C2c2ccco2)c1 (configuration not stated)	10.3%	–
COc1ccc(OC)c(NC(=O)CC2C(=O)NCCN2C(=O)Nc2cccc(Cl)c2)c1 (configuration not stated)	23.1%	–
O=C(O)C1CCN(S(=O)(=O)/C=C/c2ccccc2)CC1	–	inactive
Cc1ccnc(N2CCC(C(=O)NNC(=O)c3ccccc3C)CC2)n1	–	inactive
CCn1c(CNC(=O)Cc2ccc(OC)cc2)nnc1SCC(=O)Nc1ccc(C(=O)O)cc1	5.77%	–
Cc1nn(C(=O)c2cccnc2)c(C)c1C	6.08%	–
COC(=O)Cc1c(C)nc2nc(-c3cccnc3)[nH]n2c1=O	–	inactive
O=C(NCc1ccco1)C1CCCN(S(=O)(=O)c2cccc3nsnc23)C1 (configuration not stated)	4.05%	–

SMILES	inhibition	outcome
c1ccc(SCc2nc3ccccc3[nH]2)cc1	–	inactive
COc1cc(/C=C(\C#N)c2nc3ccccc3[nH]2)c([N+](=O)[O-])cc1OCc1ccccc1	16.2%	–
CC1(C)C2CCC1(CS(=O)(=O)Nc1cccc(S(N)(=O)=O)c1)C(=O)C2 (configuration not stated)	3.3%	–
COc1ccc(N2CCN(C(=O)c3c(-c4ccccc4)noc3C)CC2)cc1	13%	–
COc1ccc(NC(=O)c2c(OC)cccc2OC)c(OC)c1	–	inactive
COc1ccc(OC)c(NC(=O)NCc2ccc(F)cc2)c1	12.2%	–
Cn1nc(CC(=O)NCCN2C(=O)CSC2=O)c2ccccc2c1=O	5.46%	–
CCOc1ccc(-n2c(SCC(=O)Nc3cc(C)on3)nnc2-c2c[nH]c3ccccc23)cc1	25.1%	–
COc1cccc(NC(=O)Nc2nnc(N3C(C)CCCC3C)s2)c1 (configuration not stated)	–	inactive
COC(=O)c1cc(=O)n(Cc2ccc3c(c2)OCO3)c(=Nc2ccc(F)c(Cl)c2)s1	–	inactive
COCCn1c(SCC(=O)Nc2ccccc2F)nc2c([nH]c3ccccc32)c1=O	–	inactive
O=C(O)CN1C(=O)CSc2ccccc21	–	inactive
COc1ccc(Nc2nc3ccccc3nc2-n2nc(C)cc2C)cc1	–	inactive
COc1ccc(NC2=NC(C)(CO)CS2)cc1 (configuration not stated)	–	inactive
CCOC(=O)C(C(=O)OCC)C(CC(=O)C1CC1)c1ccccc1 (configuration not stated)	–	inactive
CCCCCCCCNc1ncnc2ccccc12	6.08%	–
O=C(O)/C=C/C(=O)NNc1ncnc2ccccc12	–	inactive
O=C(CSc1nnc(CNC(=O)c2ccccc2F)o1)c1ccccc1	–	inactive
CCc1ccccc1NC(=O)c1cc2ncc(Br)cn2n1	3.41%	–
COc1ccc(Br)c(C(=O)NC(C)(C)CO)c1	9.9%	–
O=[N+]([O-])c1ccc2c([N+](=O)[O-])ccc3c2c1CC3	5.01%	–
CCC(=O)Nc1cccc(-c2nc3ccccc3c(=O)o2)c1	1.35%	–
O=C(O)CSCc1c(F)cccc1Cl	–	inactive

SMILES	inhibition	outcome
CC(C(=O)NCC1CCCCC1)N(C)Cc1ccc(Br)cc1 (configuration not stated)	–	inactive
O=S(=O)(O)c1cccc2c(N=Nc3ccc(O)c4ncccc34)cccc12	3.01%	–
O=C(c1ccccc1)c1ccc(OC(=O)N2CCOCC2)cc1	–	inactive
CCC(CC)C(=O)Nc1cccc(C(=O)N2CCOCC2)c1	–	inactive
CCOC(=O)C1CCN(C(=O)c2ccc3snnc3c2)CC1	4.12%	–
O=C(c1ccc(-n2cnnn2)cc1)N1CCOCC1	–	inactive
CCOC(=O)N1CCN(C(=O)c2ccc(NC(=O)c3ccc(C)cc3)cc2)CC1	0.68%	–
CC(C)CCNC(=O)c1ccc2c(SCC(=O)O)c3c(nc2c1)CCC3	4.95%	–
O=C(Nc1cccc(S(=O)(=O)N2CCCCC2)c1)c1ccc2c(=O)n3c(nc2c1)CCCCC3	–	inactive
O=C(NNC(=O)c1ccccc1-n1cccc1)c1ccc(Cl)c(Cl)c1	3.38%	–
CC(C)(C)NC(=O)c1cnn2c1NC(c1ccc(F)cc1)CC2C(F)(F)F (configuration not stated)	–	inactive
CN(C)C=NC(=O)/C(C#N)=C1\CCc2ccccc2N1	4.77%	–
Nn1c(SCC(=O)NCCc2ccc(F)cc2)nnc1C1CCCCC1	8.25%	–
COc1ccccc1CNC(=O)CCS(=O)(=O)c1ccc2c(c1)CCCN2C(C)=O	6.76%	–
CCOC(=O)Nc1ccc2c(CN3C(=O)NC4(CCCC4)C3=O)cc(=O)oc2c1	3.41%	–
Cc1ccc(N(CN2C(=O)C3CC=CCC3C2=O)C(=O)c2ccco2)cc1Cl (configuration not stated)	25.2%	–
CCc1[nH]nc2c1C1(CCN(C(=O)OCc3ccccc3)CC1)C(C#N)=C(N)O2	–	inactive
Cc1[nH]c2ccccc2c1Cc1nnc(SCc2ccccc2)o1	28.4%	–
Cn1cc(CN2CCN(CCO)CC2)c(-c2ccc(Oc3ccccc3)cc2)n1	–	inactive
CCc1c(O)nc(N2CCN(Cc3ccccc3)CC2)[nH]c1=O	4.73%	–
O=c1ccccn1Cc1c(F)cccc1Cl	20.3%	–
CCOC(=O)c1cnc(-c2ccccc2)nc1Oc1ccc(C)cc1	4.77%	–
CCOc1ccc(C(=O)N2CCCN(C(=O)c3ccc(OCC)cc3)CC2)cc1	–	inactive

SMILES	inhibition	outcome
CCOc1ccc(-n2c(C)nc(O)c2N=Nc2ccccc2)cc1	–	inactive
CCOC(=O)Cn1c(=O)n(CC(=O)OCC)c2ccccc21	1.35%	–
CCOc1ccccc1CNC(=O)Cn1c(=O)oc2ccccc21	–	inactive
CCOc1ccccc1NC(=O)Cn1c(-c2ccc(Cl)cc2)noc1=O	–	inactive
Cc1sc(NC(=O)CN2CCOCC2)nc1-c1ccc2c(c1)CCN2S(=O)(=O)c1ccccc1	16.9%	–
COc1ccccc1NC(=O)COC(=O)c1c(NC(C)=O)sc(C)c1C	11.7%	–
CCOc1ccc(-n2c(SC)nc3c(c2=O)SCC3)cc1	4.73%	–
CC(C)Oc1ccc(CNCC2(O)CCOC(C)(C)C2)cc1 (configuration not stated)	0.68%	–
Cc1sc(NC(=O)CSc2nnnn2C(C)C)c(C#N)c1C	–	inactive
CNc1sc(C(=O)c2cccs2)c(N)c1-c1nc2ccccc2s1	3.01%	–
COCCNC(=O)CN1C(=O)CSc2ncccc21	10.2%	–
CC(=O)OC1OCCOC1NC(=S)Nc1ccc(C)cc1 (configuration not stated)	12.4%	–
COc1ccc(OCc2nnc3n2N=C(c2ccc(OC)cc2)CS3)cc1	6.08%	–
CCn1c(SCC(=O)c2ccc(F)cc2)nnc1-c1ccoc1C	12.2%	–
CCCCOc1ccccc1C1NC(=O)NC(C)=C1C(=O)OCc1ccco1 (configuration not stated)	14.3%	–
CCOc1cc(C)c(Cl)cc1S(=O)(=O)NCc1ccco1	2.7%	–
COC(=O)CSc1nnc(-c2ccccc2OC)n1-c1ccc(C)cc1	7.5%	–
COc1ccc(C(=O)O)cc1S(=O)(=O)N1CCCc2ccccc21	–	inactive
Oc1cc2c(cc1O)[C@@H](c1ccccc1)CNCC2	13.2%	–
CC1CCc2cc(F)ccc2N1C(=O)CSc1nnc(-c2cccs2)n1C (configuration not stated)	–	inactive
CCOc1cc(S(=O)(=O)NCc2ccccn2)c(C)cc1C	2.7%	–
O=C(Cn1nnc(-c2ccccc2-n2cnnn2)n1)c1ccccc1	4.73%	–
C=CCOc1ccc(/C=C2\SC(=S)N(CCC(=O)O)C2=O)cc1	3.99% [at 50 µM]	–

SMILES	inhibition	outcome
O=C(CN1C(=O)/C(=C\c2cccs2)SC1=S)Nc1cccc(C(=O)O)c1	21.4%	–
CC(=O)O/N=C/c1c(N2CCOCC2)n(C)c2ccccc12	6.82%	–
CCS(=O)(=O)Nc1ccc(C(=O)CC2(O)C(=O)Nc3ccccc32)cc1 (configuration not stated)	6.08%	–
COc1ccc(S(=O)(=O)Cc2ccc(C(=O)NC(C)C)o2)cc1	14.9%	–
CCOC(=O)C1CCCN(C(=O)c2ccc(CS(=O)(=O)c3ccc(Br)cc3)o2)C1 (configuration not stated)	10.8%	–
CCOC(=O)CSc1nnc(CNC(=O)c2cccs2)n1CCc1ccccc1	4.09%	–
Cc1ccc(SCC2=NNC(=O)C2)cc1	13.6%	–
COc1ccccc1N(CC(O)CN1C(=O)NC(C)(C)C1=O)S(=O)(=O)c1ccc(C)cc1 (configuration not stated)	2.7%	–
CN(C)/C=N/NC(=O)c1ccccc1Cl	–	inactive
Cc1nn(Cc2ccccc2)c(C)c1/C=N/NC(=O)c1ccccc1O	4.12%	–
Cc1nc2ccc(S(=O)(=O)N(C)CC(=O)N3CCc4ccccc43)cc2s1	4.09%	–
COC(=O)[C@@]1(Cc2ccc(OC)cc2)[C@H]2c3cc(C(=O)N(C)C)n(C[C@H](O)CO)c3C[C@H]2CN1C(=O)c1ccccc1	2.47%	–
COc1ccc(-c2nc(CS(=O)CC(=O)NCc3ccco3)c(C)o2)cc1 (configuration not stated)	14.2%	–
CCOC(=O)c1sc2ncnc(N3CCN(C(=O)OCC)CC3)c2c1C	–	inactive
CCCCC(O)(CCCC)C(=O)N/N=C(\C)c1ccc(Cl)cc1	14%	–
Cc1ccc2nc(SCC(=O)N(CC(C)C)c3c(N)n(CC(C)C)c(=O)[nH]c3=O)[nH]c2c1	16.9%	–
COc1ccc(NC(=O)C2CCCN(S(=O)(=O)c3cccnc3)C2)cc1 (configuration not stated)	–	inactive
O=c1[nH]c2ccccc2c(O)c1-[n+]1ccccc1	4.12%	–
COC(=O)C(NC(=O)C(NC(=O)c1ccccc1)C(C)C)C(C)C (configuration not stated)	8.78%	–
CCC(C)[C@H](NC(=O)Nc1ccccc1F)C(=O)OC (some centres not stated)	4.12%	–
